Bioassay records deposited in PubChem BioAssay by National Center for Advancing Translational Sciences (NCATS).
Pf growth 48h: inhibits P. falciparum growth in the first generation, 48 h; P. falciparum luciferase growth in erythrocytes, 48 h; Potency, µM (highest dose often 28.7 µM), inactives show at the highest dose activity change, negative = inhibition, actives largely listed as inhibitors; hit rate 5.9% among 310,000; AID 504832; active = well fitted inhibition curve with a large enough effect; inconclusive = small, poorly fitted or top-dose-only effect, or another doubt; inactive = no such curve, though single readings can be large or run the other way; also: potency is read from the fitted curve at half-maximal effect; % is scaled to controls: 0 for no effect and ±100 for the full control effect
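Parasite viability was followed by luminescence of a genomically integrated firefly luciferase. Cultures held 0.1% parasitemia at 2% hematocrit (final), incubated under 5% CO2 at 37 C.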
Cycloheximide cs: affects cycloheximide protein synthesis inhibition readout, counter-screen; cell reporter, cycloheximide protein synthesis inhibition counterscreen; AID 2314; hit rate 12% among 300,000; max response, %; in the data active = max response mostly above about 13%, no sharp cut-off; inactive = mostly below about 14%; also: read at 38.3 µM for the half of the compounds with a filed dose; 0% is about no effect
NS1 function inh: influenza NS1 inhibition; Potency, µM (doses to about 46.1 µM), without a hit: top-dose activity, positive = more growth; hit rate 0.4% among 270,000; also: potency is read from the fitted curve at half-maximal effect; actives are rising curves; nearly all actives have a fitted effect of over 50% in size
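Compounds were scored for reversing the slow growth caused by influenza A NS1 in S. cerevisiae, measured by optical density at 600 nm. Assay medium contained 2% galactose at pH 6.0; NS1-free yeast of the same strain were the positive control.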
Pf growth 96h: P. falciparum growth inhibition at 96 hour, primary screen for plastid delayed-death inhibitors; P. falciparum luciferase reporter growth, 96 h; Potency, µM (series often up to 28.7 µM), for inactives: at the highest dose activity change, negative = inhibition, actives largely listed as inhibitors; hit rate 6.9% among 320,000; active = well fitted inhibition curve with a large enough effect; inconclusive = small, poorly fitted or top-dose-only effect, or another doubt; inactive = no such curve, though single readings can be large or run the other way; also: potency is read from the fitted curve at half-maximal effect; % is scaled to controls: 0 for no effect and ±100 for the full control effect
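Two-generation exposure (96 h) targets delayed-death phenotype. Reporter parasites carrying integrated firefly luciferase, in red cells at 2% hematocrit and 0.05% parasitemia final, kept at 37 C, 5% CO2; luminescence loss indicates inhibition.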
Shiga toxin inh: Shiga toxin inhibition | hit rate 9.2% among 290,000 | Vero cells, Shiga toxin protein synthesis inhibition reporter | inhibition, % at 38.7 µM; in the data active = inhibition mostly above about 28%, no sharp cut-off; inactive = mostly below about 43%; also: 0% is about no effect
SARS PLP yeast: inhibitors of SARS-CoV papain-like protease in yeast | Potency, µM (titrated, usually from 32.9 µM), inactives show top-dose activity, positive = growth rescue, hits mostly activators | S. cerevisiae expressing SARS-CoV PLpro, growth rescue | hit rate 0.19% among 330,000 | AID 485353; also: potency is read from the fitted curve at half-maximal effect; 0% is about no effect; nearly all actives have a fitted effect of over 55% in size
Starred values were filed as active, the others as inactive; ? = inconclusive; / = no result given. Hits are enriched below; roughly 21% of the tested compounds scored in any of these assays. Unless noted, calls follow the shape of the full dose curve.

SMILES	Pf growth 48h	Cycloheximide cs	NS1 function inh	Pf growth 96h	Shiga toxin inh	SARS PLP yeast
COc1ccc(C(=O)Nc2ccccc2N2CCCCC2)cc1[N+](=O)[O-]	?	-0.8	-50.5%	11.7µM*	-4.4	-2.0%
CCc1ccc2c(COC(=O)c3n[nH]c4ccccc34)cc(=O)oc2c1	1.3%	46.4*	-17.5%	-6.0%	93.5*	11.7%
CCCS(=O)(=O)N1CCC(C(=O)NCCCOC)CC1	13.8%	-2.6	5.6%	58.6%	-11.5	-1.9%
COc1ccccc1NC(=S)N(CCc1c(C)[nH]c2ccccc12)Cc1cccs1	?	-2.6	?	?	4.5	-9.6%
COc1ccc(N2CC(O)=C(c3nc(-c4ccc(Br)cc4)cs3)C2=N)cc1	-7.8%	-8.4	/	-2.0%	-6.2	1.2%
CN(CCC#N)CC(=O)Nc1ccc(S(N)(=O)=O)cc1	18.0%	7.8	-0.4%	14.2%	-11.1	0.6%
O=[N+]([O-])c1ccc(N/N=C/c2c[nH]c3ccccc23)cc1	-23.4%	26.5*	-53.6%	?	61.1*	-15.3%
CCCOC(=O)c1ccccc1	-1.1%	-3.6	/	2.3%	-2.3	/
CSc1nncc(-c2ccc(F)cc2)n1	?	14.1*	-15.4%	?	24.2	-1.8%
Cc1ccccc1C(=O)NC(CC(C)C)C(=O)N1CCN(c2ccccc2)CC1 (configuration not stated)	?	1.1	-1.8%	?	-0.9	-1.9%
CN(C)S(=O)(=O)c1cccc(COC(=O)Cc2c(F)cccc2Cl)c1	?	13.7*	-25.4%	-29.8%	26.8	-9.7%
O=C(CN1CCN(c2ccccn2)CC1)Nc1ccc(F)c(F)c1	2.9%	-0.5	3.6%	9.9%	-2.4	-1.9%
O=C(c1ccc(Cl)c(S(=O)(=O)N2CCCCCC2)c1)N1CCCCC1	?	16.6*	11.8%	6.3%	38.9*	5.2%
NC(C(=O)O)C1CC(Cl)=NO1 (configuration not stated)	?	-4.0	10.7%	3.29µM*	-11.2	3.4%
N#C/C(=C\c1ccccc1[N+](=O)[O-])c1nc(C2CC2)cs1	88.1%	56.8*	-27.4%	33.5%	58.3*	-63.7%
COc1cccc(NC(=O)CN(C)C(=O)c2ccc(-n3cncn3)c([N+](=O)[O-])c2)c1	?	/	/	-22.7%	/	1.7%
COCCN1CCCC(CNCc2cn(C)nc2-c2ccc(Oc3ccccc3)cc2)C1 (configuration not stated)	6.57µM*	-2.5	2.0%	?	-7.8	0.3%
CC(C)(C)OC(=O)N1CCCC1C(=O)NC1COC2CC(n3cc(F)c(=O)[nH]c3=O)OC12 (configuration not stated)	/	3.7	/	/	-2.7	/
Cc1cc2nnn(-c3nnc(-c4ccccc4)c4ccccc34)c2cc1C	?	1.8	13.5%	8.28µM*	-20.5	1.6%
CCCCCCNC(=O)N[C@@H](Cc1ccc(O)cc1)C(=O)NCCC[C@H]1CN2C(=NC[C@H]2C)N1CC1CCC1	9.28µM*	10.8	4.7%	3.29µM*	39.6*	0.3%
COc1ccc(NC(=O)CSc2nc(=O)n(CCN3CCOCC3)c3c2CCC3)cc1	-16.5%	/	/	-7.0%	/	/
C=CCN=C1CC(C)(C)C(C(=O)OC)C(O)=C1C(=O)CCC (configuration not stated)	2.5%	11.2	2.7%	46.6%	-7.0	-0.9%
COc1ccc(-n2nc3c(c2NC(=O)c2ccc(Br)o2)CS(=O)(=O)C3)cc1	-2.6%	-1.5	-1.9%	?	-19.8	18.5%
COc1ccc(-n2nc3c(c2NC(=O)c2cc4ccccc4o2)CS(=O)(=O)C3)cc1	2.5%	-2.7	-7.8%	-18.6%	-5.0	13.3%
COc1ccc(-c2cc3nc4ccccc4n3c(N)c2C#N)cc1	19.8%	29.2*	-58.1%	19.2%	56.2*	-6.5%
